From PubChem BioAssay AID504329 (Southern Research Specialized Biocontainment Screening …, 2011)
The campaign covered roughly 340,000 compounds. About 1,000 (0.29%) were called active. These entries were drawn from the full list. Potency and affinity values are given separately. Values without a mark were called inactive. Cut-off read from the data, not from the text of the source: inconclusive = inhibition above about 27% without an active follow-up result; inactive = below that.

assay: H1N1 influenza NS1A inhibitors, functional cell based assay (AID 504329); details: percent inhibition, at 12.5 µM, hits give high values

Structure (SMILES) | inhibition [%]
O=CNCC(=O)NC1CCCCCC1 | -2.65
Cc1ccc(OCC(=O)N/N=C/c2cccnc2)cc1C | -11
O=C1NC(=O)C(CC(=O)N(c2ccccc2)C2(C(=O)NC3CCCC3)CCCCC2)N1 (stereo not given) | -0.63
CC(Oc1ccc(Cl)cc1Cl)C(=O)Nc1ccc(N2CCN(C)CC2)cc1 (stereo not given) | 9.83
Cc1ccc(S(=O)(=O)NCC(=O)N2CCN(c3ccccc3F)CC2)cc1 | 11.9
CCN1CCN(C2=C(NS(=O)(=O)c3ccccc3)C(=O)c3ccccc3C2=O)CC1 | -3.88
CCN1CCN(C2=C(NS(=O)(=O)c3ccc(C)cc3)C(=O)c3ccccc3C2=O)CC1 | 10.6
Cc1ccc(S(=O)(=O)CC(=O)N2CCN(c3ccccc3F)CC2)cc1 | 2.84
CCOC(=O)N1CCN(C2=C(NS(=O)(=O)c3ccccc3)C(=O)c3ccccc3C2=O)CC1 | 18.6
Cc1ccc(S(=O)(=O)Nc2nc3ccccc3nc2N2CCN(c3ccccc3F)CC2)cc1 | -0.57
CCOC(=O)N1CCN(C2=C(NS(=O)(=O)c3ccc(NC(C)=O)cc3)C(=O)c3ccccc3C2=O)CC1 | 12.4
CC(=O)Nc1ccc(S(=O)(=O)NC2=C(N3CCN(Cc4ccccc4)CC3)C(=O)c3ccccc3C2=O)cc1 | 12.6
CC(C)(C)NC(=O)C12CC3CC(CC(Cl)(C3)C1)C2 | 1.34
O=C(COC(=O)c1ccc(Br)c(S(=O)(=O)N2CCOCC2)c1)NC1CC1 | -5.17
CCOC(=O)c1cc(S(=O)(=O)NC2CCC(C)CC2)cn1C (stereo not given) | -6.39
CCCOc1ccc(NC(=O)C(=O)NCCCn2ccnc2)cc1 | -6.26
Cc1cccc(Oc2cnn(C(C)(C)C)c(=O)c2Cl)c1 | -1.49
CN1CCN(c2ccc(Cl)cc2NC(=O)CC2OC(=O)c3ccccc32)CC1 (stereo not given) | -6.08
CCOC(=O)N1CCN(c2cc(NCCO)c([N+](=O)[O-])c3nonc23)CC1 | -0.42
CCOC(=O)c1c(C)nc2c(c1-c1ccccc1)C(=O)c1ccccc1-2 | -17.6
O=C1c2ccccc2-c2c1cccc2C(=O)N1CCN(C(=O)c2ccco2)CC1 | 0.55
CCOC(=O)N1CCN(c2ccccc2O)CC1 | -11.3
O=C(O)CCCNc1cc(N2CCN(C(=O)c3ccco3)CC2)c2noc3c2c1C(=O)c1ccccc1-3 | 25.1

Structure (SMILES) | inhibition [%]
CC(=O)OCCNc1cc(Sc2nc3ccccc3[nH]2)c2nonc2c1[N+](=O)[O-] | -9.31
CCOC(=O)c1c(C)oc2c1C(=O)c1ccccc1C2=O | 15.3
CCOC(=O)CC(=O)CSc1nc(C)nc2c1oc1ccccc12 | 2.82
O=C(NCCCN1CCOCC1)C(=O)NCC1OCCCN1S(=O)(=O)c1cc(F)ccc1F (stereo not given) | -1.53
COC(=O)c1cc(C)sc1NC(=S)N1CCN(CCc2ccccc2)CC1 | 4.17
CCN1CCN(c2ccc(NC(=O)c3ccc4c(c3)OCCO4)cc2C)CC1 | -4.06
COc1cccc(CCc2nc3ccccc3c(=O)n2N)c1 | -4.28
COc1ccc(S(=O)(=O)n2nc(-c3ccc(Cl)cc3)cc2N)cc1 | 2.77
CCN(CC(=O)Nc1c(F)cccc1F)C(=O)c1cc([N+](=O)[O-])ccc1N1CCOCC1 | -7.79
Cc1cc(C)nc(NS(=O)(=O)c2ccc(NC(=S)NC(=O)C3CCCC3)cc2)n1 | -7.03
COC(=O)c1ccccc1NC(=O)N1CCN(c2ccc(OC)cc2)CC1 | 12
COc1cc(-c2cc(C(=O)OCC(=O)NC3CC3)c3ccccc3n2)cc(OC)c1OC | -4.4
COc1ccc(C(=O)Nc2cnn(Cc3c(F)cccc3Cl)c2)cc1OC | -4.35
O=C(N[C@H]1CP(=O)(Oc2ccccc2)O[C@H](COCc2ccccc2)[C@H]1O)C(Cl)(Cl)Cl (stereo not given in full) | -20.9
CCOC(=O)c1cnc2ccc(C)cc2c1NCCN1CCOCC1 | -11.3
CCOC(=O)c1ccc2ncc(C(=O)OCC)c(Nc3ccc(N4CCOCC4)cc3)c2c1 | 28.6
O=c1[nH]c(=S)[nH]cc1Oc1ccccc1 | -0.47
CC(=O)N1c2ccc(S(=O)(=O)N3CCCC(C(=O)Nc4ccc(F)cc4)C3)cc2CC1C (stereo not given) | 1.22
CC1CCN(C2CCN(S(=O)(=O)c3ccc(F)cc3)CC2)CC1 | -14.4
CNCC(=O)Nc1c(C)n[nH]c1C | -3.79
Cc1nn2c(=S)[nH]nc2[nH]c1=O | 5.07
COc1ccccc1OCC(=O)Nn1c(=S)[nH]c2ncccc2c1=O | -1.5
Cc1n[nH]c(=S)n(/N=C/c2cccs2)c1=O | -10.9

Structure (SMILES) | inhibition [%]
COc1cc(C)ccc1OCC(=O)NC1CCCCCC1 | -0.58
CCC(C)NC(=O)COCc1cc(-c2ccc3c(c2)OCO3)on1 (stereo not given) | -7.2
COc1ccc(-c2sc3cc4c(cc3c2-c2ccc3c(c2)OCCO3)OCO4)cc1 | -11.4
ClCC1CSC(=NC23CC4CC(CC(C4)C2)C3)O1 (stereo not given) | -6.27
N#CC(C#N)=c1ccc2c(c1)N1C(c3ccccc3)=CC(c3ccccc3)C3CCCCC31N=2 (stereo not given) | -4.24
C1=CC2=NC34CCCCC3CC3=C(CCCC3)N4C2=CC1=NC1CCCCC1 (stereo not given) | 4.56
C=CCN(c1ccccc1)S(=O)(=O)c1cccc(C(=O)NCC(c2ccc(OC)cc2)N2CCCCC2)c1 (stereo not given) | 3.3
COc1cc(C=NNc2ccc(S(=O)(=O)Nc3ccccc3C(=O)O)cc2[N+](=O)[O-])ccc1O | 14.4
COc1ccccc1NS(=O)(=O)c1ccc(N/N=C/c2c(C)nn(-c3ccccc3)c2N2CCCC2)c([N+](=O)[O-])c1 | 8.44
CC(=O)Nc1ccc(C=NNc2ccc(S(=O)(=O)Nc3ccccc3C(=O)O)cc2[N+](=O)[O-])cc1 | 15.1
Cc1ccc(NC(=S)NNc2ccc([N+](=O)[O-])cc2S(=O)(=O)Nc2ccccc2C(=O)O)cc1C | 26.1
CSc1ccc(C=NNc2ccc(S(=O)(=O)Nc3ccccc3C(=O)O)cc2[N+](=O)[O-])cc1 | 3.57
COc1ccc(C=NNc2ccc(S(=O)(=O)Nc3ccccc3C(=O)O)cc2[N+](=O)[O-])c(OC)c1 | 20.4
COC(=O)Nc1ccc(S(=O)(=O)N2CCC(C(=O)N3CCCCC3C)CC2)cc1 (stereo not given) | -11.1
COc1ccccc1NS(=O)(=O)c1cc(C(=O)NCC(C)(C)N2CCOCC2)ccc1C | -2.2
CCOc1ccc(CN(CC)C(=O)Cc2c[nH]c3ccccc23)cc1OC | -0.83
O=C(O)[C@H](Cc1ccccc1)N1C(=O)c2ccncc2C1=O | -6.13
CC(=O)c1c(C)[nH]c(C(=O)OCC(=O)NCc2ccc3c(c2)OCO3)c1C | -0.39
NC(=O)NC(=O)CC1S/C(=N/N=C2/NC(=O)CS2)NC1=O (stereo not given) | 5.04
NC1=NC(=O)C(CC(=O)NCc2ccccc2)S1 (stereo not given) | 2.63
O=C(O)CNC(=O)CC1S/C(=N/N=C2/NC(=O)CS2)NC1=O (stereo not given) | 16.4
CCN=C1SC(CC(=O)NC(N)=O)C(=O)N1CC (stereo not given) | 0.98
CCN(CC)CCOc1ccccc1C(C)=O | -6.91

Structure (SMILES) | inhibition [%]
COc1ccc(CNC(=O)C(C)Sc2ccc(S(=O)(=O)N3CCOCC3)cn2)cc1 (stereo not given) | -8.84
CN(C)C(=O)C(OC(=O)c1ccc2c(c1)CCCC2)c1ccccc1 (stereo not given) | -4.12
Nc1cc([N+](=O)[O-])ccc1OCc1ccccc1 | -17.4
CC(=O)Nc1ccc(OCc2ccccc2)cc1[N+](=O)[O-] | -2.5
S=C(Nc1ccc(Cl)cc1)Nc1ccc2c(c1)OCCO2 | -3.12
COc1ccc(OC)c(S(=O)(=O)Nc2c(C)cccc2C)c1 | -4.66
CC(=O)N(Cc1ccc(F)cc1)c1cccc(C)c1C | 5.28
CCCNC1=C(N(C(C)=O)c2cccc(F)c2)C(=O)c2ccccc2C1=O | -1.3
O=C1C(Cl)=C(NCCc2ccccc2)C(=O)c2ccccc21 | 28.7
CN(CC(=O)NCCc1ccc(F)cc1)Cc1ccccc1 | 0.42
O=C1C=C(Nc2ccc(Cl)cc2)CC(c2ccccc2)C1 (stereo not given) | 1.69
CC(C)CCN1C(Nc2ccccc2)=NC[C@@H]1Cc1ccccc1 | -9.63
COC(=O)c1cc2c(-c3ccccc3)c(C)c3ccccn3c-2c1C(=O)OC | 26.4
COC(=O)c1cc2ccccn2c2c(C(=O)OC)c(C(=O)OC)cc1-2 | 16.8
CC(=O)NC1c2ccccc2C(=O)N1Cc1ccccc1 (stereo not given) | -3.85
O=[N+]([O-])c1cccc(/C=N/Nc2nc(NCc3ccccc3)nc(N3CCOCC3)n2)c1 | 0.07
O=[N+]([O-])c1ccc(/C=N/Nc2nc(NCc3ccccc3)nc(N3CCOCC3)n2)cc1 | -9.38
COc1ccc(NC(=O)[C@H](CCS(C)(=O)=O)N2Cc3ccccc3C2=O)c(OC)c1 | 28.3
C[C@H](OC(=O)c1[nH]cnc1C(=O)N1CCN(C(=O)OC(C)(C)C)CC1)c1ccccc1 | -7.71
CC1=NN(c2ccc(C(=O)O)cc2)C(=O)/C1=C/c1ccc(-c2ccccc2F)o1 | 23.6
CC1=NN(c2ccc(Cl)c(C(=O)O)c2)C(=O)/C1=C\c1ccc(-c2ccc(C(=O)O)cc2)o1 | 19.4
